Drawing on PubChem BioAssay (Tox21), this text covers Potency, outcome and activity change, positive = activation for seven molecules.

In test [1] the target is Luciferin 4-monooxygenase (Photinus pyralis) (UniProt P08659). Nature of the test: qHTS assay to identify small molecule inhibitors of firefly luciferase (AID 1224835). Note: nearly all actives have a fitted effect of over 25% in size. Note: potency is the fitted concentration of half-maximal effect. In outline:
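Biochemical qHTS: compounds run as interplate titrations against purified firefly enzyme, with D-luciferin and ATP each at its KM concentration. Light output recorded by CCD imaging.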

The nature of test [2]: qHTS assay to identify small molecule agonists of the constitutive androstane receptor (CAR) signaling pathway - cell viability counter screen (AID 1224836). Note: nearly all actives have a fitted effect of over 45% in size. In outline:
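HepG2 cells stably carrying hCAR and a CYP2B6-2.2kb reporter; 15-concentration compounds plus PK11195 (final 0.75 uM), 23 hr at 37 C/5% CO2. Viability read by CellTiter-Fluor fluorescence.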
In general terms: In qHTS, concentration-response curves come from the screen itself.

Test [3] can be described thus: qHTS assay to identify small molecule antagonists of the constitutive androstane receptor (CAR) signaling pathway - cell viability counter screen (AID 1224837). Note: nearly all actives have a fitted effect of over 45% in size. In outline:
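HepG2 cells stably expressing hCAR and a CYP2B6-2.2kb reporter were plated and pre-incubated 4 hr at 37 C/5% CO2, then given compounds at 15 concentrations plus 50 nM CITCO (final). After 23 hr, viability was read by CellTiter-Fluor fluorescence.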

Test [4] concerns the target Nuclear receptor subfamily 1 group I member 3 (Homo sapiens) (UniProt Q14994). Nature of the test: qHTS assay to identify small molecule antagonists of the constitutive androstane receptor (CAR) signaling pathway (AID 1224838). Note: nearly all actives have a fitted effect of over 40% in size. In outline:
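HepG2 cells stably co-transfected with hCAR and a CYP2B6-2.2kb luciferase reporter were seeded 4 h before compound addition at 15 concentrations. Cells were stimulated with 50 nM CITCO (final) for 24 h at 37 C; luciferase luminescence was then read.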

For test [5] the target is unchanged. Nature of the test: qHTS assay to identify small molecule agonists of the constitutive androstane receptor (CAR) signaling pathway (AID 1224839).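 Note: HepG2 cells stably carrying human CAR and a CYP2B6 luciferase reporter; nearly all actives have a fitted effect of over 15% in size.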 In outline:
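HepG2 cells stably co-transfected with hCAR and a CYP2B6-2.2kb luciferase reporter; compounds at 15 concentrations with 0.75 uM PK11195 present. After 24 hr at 37 C, luciferase read by ONE-Glo luminescence.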

Test [6] concerns the target Thyrotropin receptor (Homo sapiens) (UniProt P16473). Nature of the test: qHTS assay to identify small molecule agonists of the thyroid stimulating hormone receptor (TSHR) signaling pathway (AID 1224843; calls by dose curve; note: nearly all actives have a fitted effect of over 45% in size). In outline:
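Steps: seed 800 TSHR-HEK293 cells per well; add test compound and hold 30 min at ambient temperature; dispense cAMP-d2 then anti-cAMP cryptate; incubate 1 h at ambient; measure fluorescence intensity.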

Test [7] is described as follows: qHTS assay to identify small molecule agonists of the hypoxia (HIF-1) signaling pathway - cell viability counter screen (AID 1224844; calls by dose curve; note: nearly all actives have a fitted effect of over 50% in size). In outline: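 HRE-bla ME-180 cells in medium with 0.5% dialyzed FBS were preincubated 5 hrs at 37C, exposed to compounds for 17 hrs, then viability was read as CellTiter-Glo luminescence after 30 min at room temperature, in the reporter wells.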

Test [8] in a line: qHTS assay to identify small molecule agonists of H2AX (AID 1224845; active = well fitted activation curve with a large enough effect in the signal ratio in the repeat runs, not every such curve was filed as active; the % refers to the signal ratio). In outline:
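Wild-type CHO-K1 cells, plated overnight, exposed 3hr at 37C to 15 concentrations (0.76% DMSO final). Lysed, then HTRF anti-pH2AX (S139) cryptate and anti-H2AX-d2 antibodies, 24 hr room temperature; 665/620 nm emission read.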

Test [9] can be described thus: qHTS assay to identify small molecule agonists of the hypoxia (HIF-1) signaling pathway (AID 1224846; active = well fitted activation curve with a large enough effect in the signal ratio in the repeat runs, not every such curve was filed as active; the % refers to the signal ratio). In outline:
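HRE-bla ME-180 cells (beta-lactamase reporter under hypoxia response element) were plated at 2,000 cells/well in medium with 0.5% dialyzed FBS, rested 5 hrs, then given compounds in DMSO for 17 hrs at 37C, 5% CO2. Reporter induction was read with CCF4-AM FRET substrate.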

A short description of test [10]: qHTS assay to identify small molecule agonists of H2AX - cell viability counter screen (AID 1224847; calls by dose curve; note: top concentration of the series differs between compounds; nearly all actives have a fitted effect of over 30% in size). In outline: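 CHO-K1 cells plated overnight at 37C, then exposed 3 h at 37C to compounds at 15 concentrations (0.76% DMSO final). Viability by CellTiter-Glo luminescence after 30 min at room temperature.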
Test [11] in a line: qHTS RealTime-Glo MT Cell Viability Assay in HepG2 cells - 24 hour (AID 1224867). Note: nearly all actives have a fitted effect of over 50% in size. In outline: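 HepG2 suspension premixed with RealTime-Glo reagents is plated at 600 cells per well and left 5 h at 37 C/5% CO2. Compounds in DMSO then go in, and bioluminescence reflecting viable cell number is recorded over 40 h.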
Test [12] in a line: qHTS RealTime-Glo MT Cell Viability Assay in HEK293 cells - 32 hour (AID 1224868). Note: nearly all actives have a fitted effect of over 50% in size. Note: potency is the fitted concentration of half-maximal effect. In outline: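 Reads taken at 0, 8, 16, 24, 32 and 40 h from the same wells. HEK293 cells (600/well) carried RealTime-Glo reagents from seeding, with compound added after a 5 h settle at 37 C.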
Test [13] in a line: A CellTox Green Cytotoxicity Assay to monitor cytotoxicity in HEK293 cells - 0 hour (AID 1224869). Note: nearly all actives have a fitted effect of over 50% in size. In outline:
(§1)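 HEK293 cells premixed with CellTox Green dye were seeded at 600 cells/well and left 5 h at 37 C/5% CO2 before pin transfer of 23 nL compound in DMSO. Fluorescence from dye bound to dead-cell DNA was read during 40 h treatment.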

Test [14] is described as follows: qHTS RealTime-Glo MT Cell Viability Assay in HepG2 cells - 40 hour (AID 1224870). Note: nearly all actives have a fitted effect of over 50% in size. In outline:
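HepG2 cells (600/well) mixed with RealTime-Glo MT reagent, settled 5 h at 37 C/5% CO2 before compound addition. Nonlytic NanoLuc luminescence from viable-cell prosubstrate reduction read repeatedly during 40 h treatment at 37 C.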

The nature of test [15]: A CellTox Green Cytotoxicity Assay to monitor cytotoxicity in HEK293 cells - 40 hour (AID 1224871). Note: nearly all actives have a fitted effect of over 45% in size. In outline:
as §1

The nature of test [16]: qHTS assay to identify small molecule antagonists of the estrogen related receptor signaling pathway with the pleiotropic PPARgamma coactivator (PGC) from Tox21 10K library (AID 1224841; call rule not given here). In outline: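 PGC/ERR reporter cells were seeded at 2,000 cells/well and held 6 hours at 37 C/5% CO2 before pin-tool addition of compounds in DMSO. After 18 hours at 37 C, One-Glo was added and luminescence read after 30 minutes at room temperature.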

Test [17] is described as follows: qHTS assay to identify small molecule agonists of the estrogen related receptor signaling pathway with the pleiotropic PPARgamma coactivator (PGC) from Tox21 10K library (AID 1224842). Note: nearly all actives have a fitted effect of over 15% in size. In outline: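 PGC/ERR reporter cell line, 2,000 cells per well, incubated 6 h at 37 C before 23 nL compound in DMSO was added. After 18 h at 37 C, One-Glo luminescence read following 30 min at room temperature.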

Test [18] in a line: qHTS assay to identify small molecule antagonists of the estrogen related receptor (ERR) signaling pathway from Tox21 library (AID 1224848). Note: nearly all actives have a fitted effect of over 50% in size. Note: potency is the fitted concentration of half-maximal effect. In outline: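 Luminescent reporter read-out (ONE-Glo) from NTP's ERR cell line after 18 h treatment at 37 C with DMSO-dissolved Tox21 compounds; cells pre-plated 6 h beforehand at 2,000 per well.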
Test [19] can be described thus: qHTS assay to identify small molecule agonists of the estrogen related receptor (ERR) signaling pathway from Tox21 library (AID 1224849; calls by dose curve; note: nearly all actives have a fitted effect of over 15% in size). The conditions noted are these: ERR reporter cell line, ONE-Glo luciferase, 18 h. In outline:
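ERR reporter cell line (NTP) seeded, rested 6 h at 37 C/5% CO2, then pinned with Tox21 compounds in DMSO. After 18 h at 37 C, ONE-Glo luciferase luminescence was read following 30 min at room temperature.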

Test [20] can be described thus: qHTS assay to identify small molecule antagonists of the estrogen related receptor signaling pathway with the pleiotropic PPARgamma coactivator (PGC) from Tox21 10K library - cell viability counter screen (AID 1224840; active = well fitted cell-killing curve with a large enough effect in the repeat runs, not every such curve was filed as active; note: nearly all actives have a fitted effect of over 40% in size). In outline:
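PGC/ERR cells were seeded at 2,000 cells/well and left 6 hours at 37 C/5% CO2 before pin-tool addition of compounds in DMSO. After 17.5 hours at 37 C, CellTiter-Fluor was added and fluorescence read 30 minutes later.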

Molecules are shown by their SMILES. Where “and” joins values, the source holds several entries; their conditions need not be identical. Equal entries are not always repeated. Inconclusive results are not listed. More than one record can exist for a structure, and the calls need not agree. Calls of active or inactive are those of the source. Unless noted, calls come from the whole dose curve; as a rule, active = well fitted curve in the direction sought with a large enough effect in the repeat runs; inconclusive = weak or mixed curves; inactive = no such curve, though single readings can be large; an effect the other way counts as inactive or inconclusive.
% is set by controls: 0 for no effect and ±100 for the full control effect.

Chain of Nuclear receptor subfamily 1 group I member 3 (Homo sapiens) (Q14994 whole entry, looked up): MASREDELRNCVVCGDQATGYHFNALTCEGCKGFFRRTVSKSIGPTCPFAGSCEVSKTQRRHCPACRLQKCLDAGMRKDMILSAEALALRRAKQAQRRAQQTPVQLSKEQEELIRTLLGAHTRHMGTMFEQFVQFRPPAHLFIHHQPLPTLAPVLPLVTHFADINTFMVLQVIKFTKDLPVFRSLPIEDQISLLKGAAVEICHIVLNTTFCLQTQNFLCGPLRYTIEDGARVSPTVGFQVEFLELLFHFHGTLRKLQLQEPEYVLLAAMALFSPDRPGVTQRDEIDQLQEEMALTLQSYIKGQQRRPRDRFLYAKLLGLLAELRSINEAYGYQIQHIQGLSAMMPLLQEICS
Chain of Luciferin 4-monooxygenase (Photinus pyralis) (P08659 whole entry, looked up): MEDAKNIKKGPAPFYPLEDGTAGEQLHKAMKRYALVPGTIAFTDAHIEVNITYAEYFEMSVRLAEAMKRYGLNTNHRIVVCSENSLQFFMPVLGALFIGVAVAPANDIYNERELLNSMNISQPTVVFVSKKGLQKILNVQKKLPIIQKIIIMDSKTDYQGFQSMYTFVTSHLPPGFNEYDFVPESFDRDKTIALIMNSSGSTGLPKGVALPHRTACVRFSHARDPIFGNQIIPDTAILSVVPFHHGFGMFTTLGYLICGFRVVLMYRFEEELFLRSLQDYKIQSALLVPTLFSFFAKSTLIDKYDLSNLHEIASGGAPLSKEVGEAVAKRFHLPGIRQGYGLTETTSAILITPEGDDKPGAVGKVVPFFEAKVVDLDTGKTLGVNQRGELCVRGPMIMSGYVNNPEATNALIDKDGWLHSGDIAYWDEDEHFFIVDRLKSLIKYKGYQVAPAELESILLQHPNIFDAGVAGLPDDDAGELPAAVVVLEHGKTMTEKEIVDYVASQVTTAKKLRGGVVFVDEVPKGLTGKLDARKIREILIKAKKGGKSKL
Chain of Thyrotropin receptor (Homo sapiens) (P16473 whole entry, looked up): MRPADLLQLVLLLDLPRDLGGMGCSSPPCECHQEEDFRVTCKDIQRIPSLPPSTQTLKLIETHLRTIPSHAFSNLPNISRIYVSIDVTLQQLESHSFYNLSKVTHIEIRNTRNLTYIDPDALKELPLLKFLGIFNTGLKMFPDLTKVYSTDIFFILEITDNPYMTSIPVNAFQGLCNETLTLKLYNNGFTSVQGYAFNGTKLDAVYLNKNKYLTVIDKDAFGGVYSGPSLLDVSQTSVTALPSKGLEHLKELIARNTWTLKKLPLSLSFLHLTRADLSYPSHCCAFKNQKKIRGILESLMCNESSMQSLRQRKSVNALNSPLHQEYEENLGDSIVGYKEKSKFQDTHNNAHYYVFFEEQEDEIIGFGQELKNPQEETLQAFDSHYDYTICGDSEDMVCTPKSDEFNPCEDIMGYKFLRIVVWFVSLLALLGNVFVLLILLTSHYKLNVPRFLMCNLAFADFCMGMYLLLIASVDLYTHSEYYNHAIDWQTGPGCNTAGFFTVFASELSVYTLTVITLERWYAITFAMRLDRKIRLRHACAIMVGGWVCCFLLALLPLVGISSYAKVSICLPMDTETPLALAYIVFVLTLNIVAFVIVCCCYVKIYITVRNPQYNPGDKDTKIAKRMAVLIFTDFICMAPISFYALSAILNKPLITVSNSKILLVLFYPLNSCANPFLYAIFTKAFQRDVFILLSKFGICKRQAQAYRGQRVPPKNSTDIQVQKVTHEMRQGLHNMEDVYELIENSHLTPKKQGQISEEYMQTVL

Consider `Cc1ccc(C(C)(C)C)cc1`, for which the Potency entry in test [1], in test [2], in [3], in test [4], in test [5] and in test [6] was “inactive” each time. The Potency result in test [7], in test [8], in test [10], in test [11], in test [12] and in test [13] was “inactive” throughout. The Potency result in test [14] and in test [15] was “inactive” in each case. In addition, the outcome in test [9] was inactive.

For the molecule `C[C@]12CC[C@@H]3c4ccc(O)cc4CC[C@H]3[C@@H]1CC[C@H]2O`, the Potency entry is “inactive and 39.9 µM (active)” in test [1]; 15.6 µM (active) and 27.3 µM (active) in test [18]; 5.59 µM (active) and 13.8 µM (active) in test [12]. For the same molecule, the Potency entry in [2], in test [3], in test [4], in test [16], in [17] and in [7] was “inactive” in each case. In addition, the Potency result in test [8], in test [10], in test [11], in test [13], in test [14] and in test [15] was “inactive” in each case. The activity change, positive = activation in [19] (at 92.4 µM (top of the series)) was -38.5% (inactive) and -39.7% (inactive).

In the case of `CN(C)C`, the Potency entry in test [1], in [2], in test [3], in test [4], in test [5] and in test [7] was “inactive” in each case. For the same molecule, the Potency entry in test [8], in [10], in test [11], in [12], in test [13] and in test [14] was “inactive” each time. Moreover, in test [15], the Potency entry was “inactive”. Also, the result in test [9] was inactive.

With `Cc1cccc(Nc2ccccc2C(=O)O)c1C`, the Potency in test [1] was 79.6 µM (active). In addition, the Potency result in test [2], in test [3], in test [4], in test [5], in test [20] and in test [7] was “inactive” in each case. Also, the Potency result in test [8], in test [10], in [11], in test [12], in test [13] and in test [15] was “inactive” each time.

For `CCCCCCCCCCC(CO)CCCCCCCC` (stereo not drawn), the Potency result in test [1], in test [2], in test [3], in [4], in [5] and in [6] was “inactive” each time. Further, the Potency result in test [7], in test [8], in test [11], in test [12], in test [13] and in [15] was “inactive” in each case. In addition, in test [9], the molecule was classed as inactive.

Turning to `CC(=O)[C@@]1(O)CC[C@H]2[C@@H]3C[C@H](C)C4=CC(=O)C=C[C@]4(C)[C@@]3(F)[C@@H](O)C[C@@]21C`, the Potency entry in test [1], in test [2], in test [3], in [4], in test [5] and in test [16] was “inactive” each time. The Potency result in test [17], in [7], in test [8], in [10], in [11] and in test [13] was “inactive” in each case. Moreover, the Potency entry in [14] and in test [15] was “inactive” throughout. In addition, the molecule was called inactive in test [9]. For the same molecule, the results for the activity change, positive = activation in test [19] (at 42.5 µM (top of the series)) and in test [19] (at 92.4 µM (top of the series)) were -14.9% (inactive) and -31% (inactive), respectively. The Potency in [12] was 19.5 µM (active) and inactive.

Turning to `COCCOCCOCCO`, the Potency result in test [1], in [2], in test [3], in test [4], in [5] and in [16] was “inactive” each time. Moreover, the Potency entry in test [17], in test [6], in test [7], in test [8], in test [10] and in [18] was “inactive” in each case. Besides, the Potency result in [11], in test [12], in test [13], in [14] and in test [15] was “inactive” throughout. The molecule was called inactive in test [9]. Moreover, the activity change, positive = activation in test [19] (at 92.4 µM (top of the series)) is 3.34% (inactive) and 5.65% (inactive).
